Assay results reported in PubChem BioAssay (NCATS).
Inconclusive results are not listed. Entries that show only a call come without a potency. Activity calls are given as the source filed them. The call rests on the fitted dose curve; in most records, active means well fitted inhibition curve with a large enough effect; inconclusive means small, poorly fitted or top-dose-only effect; inactive means flat fitted curve, though single readings scatter. Where a SMILES comes first, the peptide text is derived from it.

Target: Calcium and integrin-binding protein 1 (Homo sapiens) (UniProt Q99828)
Sequence (Q99828 whole entry, looked up): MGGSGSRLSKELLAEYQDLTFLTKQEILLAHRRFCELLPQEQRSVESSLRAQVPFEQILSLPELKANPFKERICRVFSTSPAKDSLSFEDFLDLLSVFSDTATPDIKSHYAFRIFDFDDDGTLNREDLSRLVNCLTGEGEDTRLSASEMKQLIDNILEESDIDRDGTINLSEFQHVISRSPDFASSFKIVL
Assay: Primary qHTS for Identification of Calcium Integrin Binding Protein 1 (CIB1) Competitor (AID 1508620);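 further: GST tagged CIB1 binding a fluorescein labelled alphaIIb integrin peptide tracer; top concentration of the series differs between compounds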
Conditions: CIB1-GST / FITC-alphaIIb peptide fluorescence polarization; series mostly up to 57.7 µM
In short: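 Fluorescence polarization competition: CIB1-GST (1 uM final) preincubated with compound 15 min at room temperature, then FITC-labeled alphaIIb peptide (100 nM final) added for another 15 min. Polarization read at Ex 480/Em 540.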

Structure (SMILES)	Potency
CC1CC(=O)C2=C(O1)OC1(C)CCC3C(C)(C)C4OC4C(=O)C3(C)C1C2 (centres undefined)	inactive
CC(C)C(NC(=O)c1ccc(O)cc1)C(=O)N1CCCC1C(=O)Nc1c(O)cccc1C(=O)O (centres undefined)	inactive
NC1(c2ccc(NC(=O)c3ccnc(-c4cc(C(=O)O)ccn4)c3)cc2)CC1	inactive
CC(=O)NC(Cc1ccccc1)C(=O)NC(C(=O)O)C(C)C (stereo not drawn) (Ac-Phe-Val-OH; configuration not given here)	inactive
C=CC(C)(O)CC/C=C(\C)C(=O)O[C@@H]1[C@@H](O)[C@H](OC(C)(C=C)CC/C=C(\C)C(=O)O)O[C@H](CO)[C@H]1OC(=O)/C(C)=C/CCC(C)(O)C=C (some centres undefined)	inactive
CC1(C)C=Cc2c(ccc3c2N=C2C(C)(C)[C@@H]4C[C@]56CCCN5C(=O)[C@@]4(C[C@]23O)NC6=O)O1	inactive
CC(C)C1(O)NC(=O)C(CC2(O)c3ccccc3N3C(=O)C(C)(C)NC32)n2c1nc1ccccc1c2=O (centres undefined)	inactive
C=C[C@@](C)(CCC=C(C)C)O[C@@H]1O[C@H](CO[C@@H]2OC[C@H](O)[C@H](O)[C@H]2O)[C@@H](O)[C@H](O)[C@H]1O	inactive
COC(=O)CCC1(C)C(C(C)(C)O)C(O)CC2(C)Oc3c(C)c4c(c(OC)c3CC21)C(=O)OC4 (centres undefined)	inactive
CC(C)(O)c1ccc2c(c1)C(=O)C[C@H]1[C@](C)(C(=O)O)CCC[C@]21C	inactive
O=C(O)Cc1cn([C@@H]2O[C@H](CO)[C@@H](O)[C@H](O)[C@H]2O[C@@H]2O[C@H](CO)[C@@H](O)[C@H](O)[C@H]2O)c2ccccc12	inactive
COC(=O)C1=CO[C@@H](O[C@@H]2O[C@H](CO)[C@@H](O)[C@H](O)[C@H]2O)/C(=C\CO)[C@@H]1CC(=O)OCCc1ccc(O)cc1	inactive
CC1=CC(=O)CC(C)(C)C1CCC(C)O[C@@H]1O[C@H](CO)[C@@H](O)[C@H](O)[C@H]1O (some centres undefined)	inactive
C=CCC1=C[C@]2(OC)[C@H](C)[C@@H](c3ccc(OC)c(OC)c3)O[C@]2(OC)CC1=O	inactive
Cn1nccc1-c1ccccc1Oc1ccc(S(=O)(=O)Nc2nccs2)cc1C#N	inactive
C[C@@H]1CC[C@]2(C(=O)O[C@@H]3O[C@H](CO[C@@H]4O[C@H](CO)[C@@H](O)[C@H](O)[C@H]4O)[C@@H](O)[C@H](O)[C@H]3O)CC[C@]3(C)C(=CCC4[C@@]5(C)CC[C@H](O)[C@](C)(C(=O)O)C5CC[C@]43C)[C@@H]2[C@]1(C)O (some centres undefined)	inactive
CC(C)(OC1OC(CO)C(O)C(O)C1O)C1CCC(O)(CO)C2CC(=O)C(C)(O)C2C1 (centres undefined)	inactive
C=C1CC[C@H]2[C@@](C)(CCC(O)[C@@]2(C)CO)[C@@H]1/C=C/C(=C\C(=O)O)C(=O)O (some centres undefined)	inactive
CC1CCC2C(C)(C)C(O)C(O)CC2(C)C12Cc1c(O)cc(CO)c(C=O)c1O2 (centres undefined)	inactive
CC1CCC2(NC1)OC1C(O)C3C4CCC5CC(O[C@@H]6O[C@H](CO)[C@@H](O)[C@H](O)[C@H]6O[C@@H]6O[C@@H](C)[C@H](O)[C@@H](O)[C@H]6O)CCC5(C)C4CCC3(C)C1C2C (some centres undefined)	inactive
C[C@]12CC[C@@H]3c4ccc(O)cc4CC[C@H]3[C@@H]1C[C@@H](O[C@@H]1O[C@H](C(=O)O)[C@@H](O)[C@H](O)[C@H]1O)[C@@H]2O	inactive
COC(=O)C(Cc1ccccc1)NC(=O)c1ccccc1 (centres undefined)	inactive
OC[C@H]1O[C@@H](OC[C@H]2O[C@@H](OCc3ccccc3)[C@H](O)[C@@H](O)[C@@H]2O)[C@H](O)[C@@H](O)[C@@H]1O	inactive
O=C(O[C@H]1[C@H](Oc2ccc(O)cc2CO)O[C@H](CO)[C@@H](O)[C@@H]1O)c1ccccc1	inactive
CC(=O)c1[nH]cc(CCC(=O)O)c1CC(=O)O	inactive
C=CC(C)(O)CC/C=C(\C)C(=O)O[C@@H]1[C@@H](O)[C@H](OC(C)(C=C)CC/C=C(\C)C(=O)O[C@@H]2O[C@H](CO)[C@@H](O)[C@H](O)[C@H]2O)O[C@H](CO)[C@H]1OC(=O)/C(C)=C/CCC(C)(O)C=C (some centres undefined)	inactive
C/C(=C\CCC(C)C1CC(O)C2(C)C3CCC4C(C)(C)C(OC5OCC(O)C(O)C5O)CCC45CC35CC(O)C12C)C(=O)O (centres undefined)	inactive
Cc1sc(C)c(C(=O)NC2(c3ccc(C(=O)O)cc3)CC2)c1Cc1ccc(C(F)(F)F)cc1	inactive
CC[C@H]1OC(=O)[C@H](C)C(=O)[C@H](C)[C@@H](OC2O[C@H](C)C[C@H](N(C)C)[C@H]2O)[C@@H](C)C[C@@H](C)C(=O)/C=C/[C@]1(C)O (some centres undefined)	inactive
